# From PubChem BioAssay (NCI)
# “And” between values parts separate entries of the source, which are not always exact repeats. Identical values can stand only once. Compounds without any hit were thinned out: in the full panel of roughly 83,000, 20% have a hit.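 Single-dose data. Exposure time 48 hours. Values below 10 considered active.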 The source made the active and inactive calls.
# Experiments:
# Assay in all cases: NCI-60 one-dose screen, 48 h (100 = growth as untreated, 0 = no growth, -100 = all killed)
# Conditions in all cases: 10 µM unless noted
# SR leukemia = tested on: SR leukemia
# RPMI-8226 leukemia = tested on: RPMI-8226 leukemia
# OVCAR-8 ovarian = tested on: OVCAR-8 ovarian
# OVCAR-5 ovarian = tested on: OVCAR-5 ovarian
# OVCAR-4 ovarian = tested on: OVCAR-4 ovarian
# SK-OV-3 ovarian = tested on: SK-OV-3 ovarian
# IGROV1 ovarian = tested on: IGROV1 ovarian
# OVCAR-3 ovarian = tested on: OVCAR-3 ovarian
# HS 578T breast = tested on: HS 578T breast
# NCI/ADR-RES ovarian = tested on: NCI/ADR-RES ovarian
Structure (SMILES),growth (SR leukemia),growth (RPMI-8226 leukemia),growth (OVCAR-8 ovarian),growth (OVCAR-5 ovarian),growth (OVCAR-4 ovarian),growth (SK-OV-3 ovarian),growth (IGROV1 ovarian),growth (OVCAR-3 ovarian),growth (HS 578T breast),growth (NCI/ADR-RES ovarian)
CN(C)c1ccc2nc3ccc(N)cc3[n+](-c3ccccc3)c2c1,18.6% (inactive) and 11% (inactive),8.36% (active) and 13.7% (inactive),19.4% (inactive) and -16.6% (active),87.1% (inactive) and -46.4% (active),29.2% (inactive) and 1.54% (active),74.1% (inactive) and 30.9% (inactive),12.8% (inactive) and 13.7% (inactive),23.5% (inactive) and -18.1% (active),31.7% (inactive) and 23.4% (inactive),92% (inactive) and 26% (inactive)
COc1cc2c(Nc3ccc(Cl)c(Cl)c3F)ncnc2cc1OCC1C[C@@H]2CN(C)C[C@@H]2C1 (stereo not given in full),-23.1% (active) and -45.4% (active),-48.5% (active) and 6.02% (active),-88.4% (active) and 27.4% (inactive),-89.8% (active) and 37.6% (inactive),-42.7% (active) and 29.5% (inactive),-87.7% (active) and -13.8% (active),-70.1% (active) and -9.02% (active),-53.9% (active) and 25.6% (inactive),-16.9% (active),-56.5% (active) and 29.6% (inactive)
CC1=NN(c2ccccc2)C(=O)C1C(=O)c1ccccc1 (stereo not given),82.7% (inactive),91.9% (inactive),88.4% (inactive),120% (inactive),108% (inactive),112% (inactive),100% (inactive),102% (inactive),127% (inactive),101% (inactive)
O=C1OC(Oc2ccc(Br)cc2)(c2ccccc2)c2ccccc21 (stereo not given),75.4% (inactive),85.8% (inactive),93.9% (inactive) and 93% (inactive),97.3% (inactive) and 110% (inactive),92.1% (inactive),96.1% (inactive) and 110% (inactive),79.7% (inactive) and 81.3% (inactive),87.4% (inactive) and 68.8% (inactive),97.6% (inactive) and 84.7% (inactive),90.8% (inactive) and 76.8% (inactive)
NC(=S)N/N=C(\c1ccc(Br)cc1)C1CC1,87.6% (inactive),71.3% (inactive) and 60.9% (inactive),83% (inactive),110% (inactive) and 97.1% (inactive),74.4% (inactive),105% (inactive) and 97% (inactive),18.1% (inactive) and 42.3% (inactive),38.3% (inactive) and 37.1% (inactive),96.1% (inactive) and 98% (inactive),74.2% (inactive) and 57.5% (inactive)
COc1ccccc1/C=N\N=C(N/N=C/c1ccccc1OC)N/N=C/c1ccccc1OC,19.9% (inactive) and 19.6% (inactive),26.7% (inactive) and -8.79% (active),69% (inactive) and 23.3% (inactive),94.6% (inactive) and 52.1% (inactive),29.2% (inactive),73.7% (inactive) and 49.8% (inactive),87.7% (inactive) and 26.3% (inactive),-6.91% (active) and 19.3% (inactive),99.5% (inactive) and 33.8% (inactive),45.4% (inactive) and 19.1% (inactive)
CCCCCN(CCCCC)CC(O)c1cc2c(c3ccccc13)CCCC2 (stereo not given),11.1% (inactive) and 14.2% (inactive),15.4% (inactive) and 34.8% (inactive),88.6% (inactive) and 94.3% (inactive),66.9% (inactive) and 55.6% (inactive),60.9% (inactive) and 59.9% (inactive),84.2% (inactive) and 79% (inactive),48.9% (inactive) and -1.04% (active),71.9% (inactive) and 54.4% (inactive),85.6% (inactive) and 2.9% (active),70% (inactive) and 63.7% (inactive)
S=C(S)N1CCCC1,65.2% (inactive) and 83.6% (inactive),93% (inactive) and 91.3% (inactive),106% (inactive) and 94.1% (inactive),112% (inactive) and 113% (inactive),117% (inactive) and 96.8% (inactive),116% (inactive) and 112% (inactive),58.9% (inactive) and 56.5% (inactive),69.5% (inactive) and 100% (inactive),106% (inactive),107% (inactive) and 99.1% (inactive)
CN(C)c1ccc2nc3ccc(=[N+](C)C)cc-3sc2c1,29.2% (inactive) and 39.6% (inactive) and 51.5% (inactive),40.4% (inactive) and 34.1% (inactive) and 40.2% (inactive),3.76% (active) and 0.437% (active) and 8.05% (active),17.7% (inactive) and 14.5% (inactive) and 30.6% (inactive),8.61% (active) and -18% (active) and 10.4% (inactive),41.4% (inactive) and 60% (inactive) and 73.2% (inactive),9.73% (active) and 1.01% (active) and 43.1% (inactive),0.379% (active) and -3.68% (active) and 10.2% (inactive),49.8% (inactive) and 111% (inactive),12.1% (inactive) and 10.9% (inactive) and 13.9% (inactive)
O=C1OC2(c3ccccc31)c1ccc(O)c(O)c1Oc1c2ccc(O)c1O,-17.7% (active) and 101% (inactive),113% (inactive) and 109% (inactive),107% (inactive),92.1% (inactive) and 115% (inactive),89.7% (inactive) and 108% (inactive),106% (inactive) and 98.8% (inactive),117% (inactive) and 124% (inactive),98.7% (inactive) and 107% (inactive),112% (inactive) and 132% (inactive),107% (inactive) and 104% (inactive)
COc1cc(-c2nccc3cc4c(cc23)OCO4)cc(OC)c1OC,18.5% (inactive) and 35.6% (inactive),37.5% (inactive),48.9% (inactive) and 35.2% (inactive),66.4% (inactive) and 73.5% (inactive),79.2% (inactive) and 69% (inactive),23.7% (inactive) and 9.08% (active),45.8% (inactive) and 37.7% (inactive),-9.95% (active) and -25.2% (active),18.7% (inactive) and 53.8% (inactive),-3.6% (active) and 8.92% (active)
CC1(c2ccc3ccccc3c2)CCC(=O)O1 (stereo not given),92.2% (inactive),109% (inactive),101% (inactive),102% (inactive),110% (inactive),95.3% (inactive),102% (inactive),105% (inactive),125% (inactive),105% (inactive)
CC(C)CNC(=O)c1ccccc1C(=O)NC1(C(=O)NCC(C)C)CCCC1,110% (inactive) and 90.5% (inactive),105% (inactive),101% (inactive) and 104% (inactive),98.6% (inactive) and 98.3% (inactive),107% (inactive) and 111% (inactive),107% (inactive) and 99.5% (inactive),111% (inactive) and 102% (inactive),116% (inactive) and 109% (inactive),110% (inactive) and 105% (inactive),106% (inactive) and 105% (inactive)
COc1ccc2nc(Cl)cc(C)c2c1,88.2% (inactive) and 82.3% (inactive),95.6% (inactive) and 109% (inactive),101% (inactive) and 47.4% (inactive),93.7% (inactive) and 93.4% (inactive),99.2% (inactive) and 91.8% (inactive),107% (inactive) and 124% (inactive),108% (inactive) and 132% (inactive),119% (inactive),113% (inactive),98.9% (inactive) and 102% (inactive)
OC(COc1cccc2ccccc12)CN1CCN(c2ccc(Cl)cc2)CC1 (stereo not given),113% (inactive) and 75.2% (inactive),68.2% (inactive),79.8% (inactive) and 87.1% (inactive),84.1% (inactive) and 87.3% (inactive),35.2% (inactive) and 92.1% (inactive),88.8% (inactive) and 100% (inactive),103% (inactive) and 84.8% (inactive),83.2% (inactive) and 116% (inactive),68% (inactive) and 116% (inactive),88.6% (inactive) and 83.4% (inactive)
c1ccc2cc(C[n+]3ccn(Cc4ccc5ccccc5n4)c3)ccc2c1,-3.69% (active) and 31.5% (inactive),3.76% (active) and 13.1% (inactive),1.74% (active) and 23.8% (inactive),13.4% (inactive) and 50.9% (inactive),11.5% (inactive) and 33.7% (inactive),-11.7% (active) and 34.2% (inactive),11.6% (inactive) and 25.1% (inactive),-1.69% (active) and 21.7% (inactive),27.8% (inactive) and 33% (inactive),103% (inactive) and 102% (inactive)
